# Laboratory results from article PMC7862700, “An all-to-all approach to the identification of sequence-specific readers for epigenetic DNA modifications on cytosine”.
# Experiments:
# Assay in all cases: DAPPL (digital affinity profiling via proximity ligation, sequencing); 10 mM Tris-HCl pH 7.5, 50 mM NaCl, 1 mM DTT, 4% glycerol, room temperature, 30 min; GST-TFs on glutathione beads, 16-mer random dsDNA library, 0.1% formaldehyde crosslink after washing; high values mean tight binding
# FLI1 = target: T1, FLI1 (Homo sapiens, UniProt Q01543 1-452); details: protein: recombinant; tags: N-terminal GST; dsDNA, one strand shown
# T1 sequence: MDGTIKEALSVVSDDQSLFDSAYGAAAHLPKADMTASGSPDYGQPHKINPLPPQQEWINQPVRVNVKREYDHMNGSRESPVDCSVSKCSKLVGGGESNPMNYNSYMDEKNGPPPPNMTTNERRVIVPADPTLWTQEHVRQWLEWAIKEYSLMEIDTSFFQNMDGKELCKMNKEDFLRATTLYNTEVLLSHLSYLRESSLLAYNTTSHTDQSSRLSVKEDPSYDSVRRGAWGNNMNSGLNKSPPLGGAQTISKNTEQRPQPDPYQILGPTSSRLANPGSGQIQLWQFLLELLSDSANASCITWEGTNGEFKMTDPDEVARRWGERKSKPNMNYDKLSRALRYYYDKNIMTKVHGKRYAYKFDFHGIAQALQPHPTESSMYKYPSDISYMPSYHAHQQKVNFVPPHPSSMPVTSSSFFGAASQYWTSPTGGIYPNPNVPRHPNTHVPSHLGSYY
# Outline: (§1)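 Pools of DNA-barcoded human transcription factors, expressed in yeast as GST fusions on glutathione beads and combined with a tag-only sample, were incubated with 200 nmole of a 16-mer random double-stranded DNA library. Incubation took 30 min at room temperature in Tris/NaCl/DTT/glycerol buffer and was followed by washing, 0.1% formaldehyde crosslinking, proximity ligation (BsaI/T4 ligase, 1 h, 37 °C), PCR amplification and sequencing on an Illumina NextSeq500. Binding signal is the ratio of a hexamer's read frequency for a factor to its frequency for the tag-only sample.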
# ELK1 = target: T2, ELK1 (Homo sapiens, UniProt P19419 1-428); details: protein: recombinant; tags: N-terminal GST; dsDNA, one strand shown
# T2 sequence: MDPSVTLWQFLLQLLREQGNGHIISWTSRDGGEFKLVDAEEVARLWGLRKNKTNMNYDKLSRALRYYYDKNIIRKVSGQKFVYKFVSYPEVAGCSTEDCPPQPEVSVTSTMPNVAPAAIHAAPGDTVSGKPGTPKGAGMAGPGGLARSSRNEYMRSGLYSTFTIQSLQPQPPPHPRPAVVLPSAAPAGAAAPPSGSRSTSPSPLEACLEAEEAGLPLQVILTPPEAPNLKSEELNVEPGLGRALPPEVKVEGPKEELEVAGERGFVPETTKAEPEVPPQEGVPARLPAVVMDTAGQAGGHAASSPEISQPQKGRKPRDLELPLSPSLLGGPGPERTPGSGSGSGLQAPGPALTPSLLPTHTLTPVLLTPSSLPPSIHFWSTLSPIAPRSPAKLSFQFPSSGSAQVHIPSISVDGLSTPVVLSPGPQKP
# Outline: as §1
# GABPA = target: T3, GABPA (Homo sapiens, UniProt Q06546 1-454); details: protein: recombinant; tags: N-terminal GST; dsDNA, one strand shown
# T3 sequence: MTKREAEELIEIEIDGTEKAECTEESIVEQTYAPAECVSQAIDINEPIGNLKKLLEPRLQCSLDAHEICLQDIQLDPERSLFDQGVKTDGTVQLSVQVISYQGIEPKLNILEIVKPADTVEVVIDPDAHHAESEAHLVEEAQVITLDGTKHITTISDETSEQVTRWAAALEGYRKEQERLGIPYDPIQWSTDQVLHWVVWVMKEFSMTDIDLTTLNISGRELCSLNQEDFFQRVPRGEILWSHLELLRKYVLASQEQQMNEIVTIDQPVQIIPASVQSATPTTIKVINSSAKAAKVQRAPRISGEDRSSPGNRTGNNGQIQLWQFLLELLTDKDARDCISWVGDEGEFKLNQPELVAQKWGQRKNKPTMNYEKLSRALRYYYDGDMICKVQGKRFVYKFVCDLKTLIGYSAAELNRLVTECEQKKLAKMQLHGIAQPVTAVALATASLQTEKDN
# Outline: as §1
# ERG = target: T4, ERG (Homo sapiens, UniProt P11308 1-479); details: protein: recombinant; tags: N-terminal GST; dsDNA, one strand shown
# T4 sequence: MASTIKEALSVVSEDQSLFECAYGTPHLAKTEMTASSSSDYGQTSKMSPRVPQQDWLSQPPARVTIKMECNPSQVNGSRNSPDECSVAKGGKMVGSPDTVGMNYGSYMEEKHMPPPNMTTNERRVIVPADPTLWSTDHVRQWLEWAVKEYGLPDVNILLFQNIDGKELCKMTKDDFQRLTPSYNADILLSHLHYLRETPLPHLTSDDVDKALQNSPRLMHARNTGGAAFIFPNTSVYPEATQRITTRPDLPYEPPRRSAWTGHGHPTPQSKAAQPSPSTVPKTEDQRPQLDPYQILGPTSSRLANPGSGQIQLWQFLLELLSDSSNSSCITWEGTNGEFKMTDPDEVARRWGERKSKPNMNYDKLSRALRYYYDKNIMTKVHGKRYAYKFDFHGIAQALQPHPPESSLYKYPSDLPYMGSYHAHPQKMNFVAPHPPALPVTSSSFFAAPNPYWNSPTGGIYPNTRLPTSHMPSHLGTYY
# Outline: as §1
# ELF1 = ELF1 (Homo sapiens, UniProt P32519 1-619); details: protein: recombinant; tags: N-terminal GST; dsDNA, one strand shown
# Outline: as §1
# EHF = target: T5, EHF (Homo sapiens, UniProt Q9NZC4 1-300); details: protein: recombinant; tags: N-terminal GST; dsDNA, one strand shown
# T5 sequence: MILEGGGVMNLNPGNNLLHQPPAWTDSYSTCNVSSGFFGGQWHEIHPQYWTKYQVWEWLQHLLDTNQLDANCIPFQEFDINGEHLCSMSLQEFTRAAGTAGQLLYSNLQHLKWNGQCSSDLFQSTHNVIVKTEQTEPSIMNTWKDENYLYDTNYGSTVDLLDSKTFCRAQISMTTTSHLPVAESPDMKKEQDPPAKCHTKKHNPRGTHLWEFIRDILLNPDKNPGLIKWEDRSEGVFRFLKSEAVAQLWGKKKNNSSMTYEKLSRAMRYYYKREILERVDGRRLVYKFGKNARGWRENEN
# Outline: as §1
# SPIB = SPIB (Homo sapiens, UniProt Q01892 1-262); details: protein: recombinant; tags: N-terminal GST; dsDNA, one strand shown
# Outline: as §1
# ELK3 = target: T6, ELK3 (Homo sapiens, UniProt P41970 1-407); details: protein: recombinant; tags: N-terminal GST; dsDNA, one strand shown
# T6 sequence: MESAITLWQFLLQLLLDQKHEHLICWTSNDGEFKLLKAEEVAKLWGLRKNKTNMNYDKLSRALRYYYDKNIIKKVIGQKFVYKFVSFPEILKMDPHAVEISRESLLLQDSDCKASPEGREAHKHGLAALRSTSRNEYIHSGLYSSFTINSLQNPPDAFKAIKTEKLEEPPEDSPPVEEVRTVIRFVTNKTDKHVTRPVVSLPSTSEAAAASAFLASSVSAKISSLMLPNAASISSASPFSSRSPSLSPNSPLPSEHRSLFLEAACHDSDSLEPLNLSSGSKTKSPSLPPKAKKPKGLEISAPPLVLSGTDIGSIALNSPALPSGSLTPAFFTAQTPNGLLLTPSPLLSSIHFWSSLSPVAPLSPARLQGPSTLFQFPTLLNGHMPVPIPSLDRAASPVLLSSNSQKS
# Outline: as §1
# FEV = target: T7, FEV (Homo sapiens, UniProt Q99581 1-238); details: protein: recombinant; tags: N-terminal GST; dsDNA, one strand shown
# T7 sequence: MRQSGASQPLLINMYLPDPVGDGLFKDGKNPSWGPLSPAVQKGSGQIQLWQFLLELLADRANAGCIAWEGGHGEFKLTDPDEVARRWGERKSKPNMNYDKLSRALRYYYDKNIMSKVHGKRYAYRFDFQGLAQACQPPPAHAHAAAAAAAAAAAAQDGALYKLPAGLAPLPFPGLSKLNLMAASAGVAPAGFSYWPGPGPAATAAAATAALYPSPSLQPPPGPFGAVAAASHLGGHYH
# Outline: as §1
# ETV5 = ETV5 (Homo sapiens, UniProt P41161 1-510); details: protein: recombinant; tags: N-terminal GST; dsDNA, one strand shown
# Outline: as §1
# HSF1 = HSF1 (Homo sapiens, UniProt Q00613 1-529); details: protein: recombinant; tags: N-terminal GST; chain copies: 3; dsDNA, one strand shown
# Outline: as §1
# SPIC = target: T8, SPIC (Homo sapiens, UniProt Q8N5J4 1-248); details: protein: recombinant; tags: N-terminal GST; dsDNA, one strand shown
# T8 sequence: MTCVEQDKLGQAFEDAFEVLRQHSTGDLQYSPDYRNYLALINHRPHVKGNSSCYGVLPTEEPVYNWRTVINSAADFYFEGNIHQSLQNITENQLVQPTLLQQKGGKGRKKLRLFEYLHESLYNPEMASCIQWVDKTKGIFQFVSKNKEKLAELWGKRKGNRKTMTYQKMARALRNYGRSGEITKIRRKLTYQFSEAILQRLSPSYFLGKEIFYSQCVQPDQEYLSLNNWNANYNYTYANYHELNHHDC
# Outline: as §1
# ELF4 = ELF4 (Homo sapiens, UniProt Q99607 1-663); details: protein: recombinant; tags: N-terminal GST; dsDNA, one strand shown
# Outline: as §1
# ELK4 = target: T9, ELK4 (Homo sapiens, UniProt P28324-2 1-405); details: protein: recombinant; tags: N-terminal GST; dsDNA, one strand shown
# T9 sequence: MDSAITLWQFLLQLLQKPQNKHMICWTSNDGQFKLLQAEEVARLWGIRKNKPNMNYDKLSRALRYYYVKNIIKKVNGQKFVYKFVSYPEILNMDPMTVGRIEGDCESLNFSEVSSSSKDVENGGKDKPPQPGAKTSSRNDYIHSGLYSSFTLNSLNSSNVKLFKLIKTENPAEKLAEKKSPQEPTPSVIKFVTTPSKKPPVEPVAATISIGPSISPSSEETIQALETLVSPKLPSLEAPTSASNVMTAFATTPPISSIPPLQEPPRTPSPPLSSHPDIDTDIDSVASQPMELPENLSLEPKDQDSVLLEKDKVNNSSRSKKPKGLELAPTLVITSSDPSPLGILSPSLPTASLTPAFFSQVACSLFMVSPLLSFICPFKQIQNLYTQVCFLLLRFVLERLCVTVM
# Outline: as §1
# ETV2 = target: T10, ETV2 (Homo sapiens, UniProt O00321 1-342); details: protein: recombinant; tags: N-terminal GST; dsDNA, one strand shown
# T10 sequence: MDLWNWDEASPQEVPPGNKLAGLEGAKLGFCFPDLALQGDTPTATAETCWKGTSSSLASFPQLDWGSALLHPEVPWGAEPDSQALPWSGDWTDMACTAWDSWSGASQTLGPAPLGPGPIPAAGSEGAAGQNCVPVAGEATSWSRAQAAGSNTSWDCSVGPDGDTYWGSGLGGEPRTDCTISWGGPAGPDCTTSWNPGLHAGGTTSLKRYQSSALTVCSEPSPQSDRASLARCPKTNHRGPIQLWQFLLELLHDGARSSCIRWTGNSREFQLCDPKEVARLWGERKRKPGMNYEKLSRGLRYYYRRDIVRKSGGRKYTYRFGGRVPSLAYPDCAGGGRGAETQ
# Outline: as §1
# ELF3 = target: T11, ELF3 (Homo sapiens, UniProt P78545 1-371); details: protein: recombinant; tags: N-terminal GST; dsDNA, one strand shown
# T11 sequence: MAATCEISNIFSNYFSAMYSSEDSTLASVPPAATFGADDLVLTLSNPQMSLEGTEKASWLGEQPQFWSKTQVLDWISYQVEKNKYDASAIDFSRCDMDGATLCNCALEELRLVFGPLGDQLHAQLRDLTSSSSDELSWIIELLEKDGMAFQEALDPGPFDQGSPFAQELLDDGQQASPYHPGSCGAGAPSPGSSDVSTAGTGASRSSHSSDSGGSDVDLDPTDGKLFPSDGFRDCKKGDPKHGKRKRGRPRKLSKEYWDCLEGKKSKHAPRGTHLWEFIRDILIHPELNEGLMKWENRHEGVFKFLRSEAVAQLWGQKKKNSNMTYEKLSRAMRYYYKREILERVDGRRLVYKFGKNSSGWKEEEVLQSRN
# Outline: as §1
# CRX = CRX (Homo sapiens, UniProt O43186 1-299); details: protein: recombinant; tags: N-terminal GST; dsDNA, one strand shown
# Outline: as §1
# ETV1 = ETV1 (Homo sapiens, UniProt P50549 1-477); details: protein: recombinant; tags: N-terminal GST; dsDNA, one strand shown
# Outline: as §1
# Chain of ETV1 (P50549 whole entry): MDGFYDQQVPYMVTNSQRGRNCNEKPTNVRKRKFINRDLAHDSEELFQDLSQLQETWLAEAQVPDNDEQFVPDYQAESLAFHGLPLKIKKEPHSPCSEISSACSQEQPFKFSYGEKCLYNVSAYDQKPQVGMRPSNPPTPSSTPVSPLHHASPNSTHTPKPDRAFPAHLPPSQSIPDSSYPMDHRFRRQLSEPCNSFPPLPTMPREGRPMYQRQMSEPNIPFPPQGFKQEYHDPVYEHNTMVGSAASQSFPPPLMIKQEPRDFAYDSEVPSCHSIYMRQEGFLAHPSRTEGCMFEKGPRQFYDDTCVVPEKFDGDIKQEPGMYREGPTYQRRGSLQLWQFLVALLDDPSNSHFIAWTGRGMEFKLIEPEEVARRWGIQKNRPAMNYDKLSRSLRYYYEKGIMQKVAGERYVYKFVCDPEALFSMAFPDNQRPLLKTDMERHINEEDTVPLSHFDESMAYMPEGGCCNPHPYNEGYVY
# Chain of CRX (O43186 whole entry): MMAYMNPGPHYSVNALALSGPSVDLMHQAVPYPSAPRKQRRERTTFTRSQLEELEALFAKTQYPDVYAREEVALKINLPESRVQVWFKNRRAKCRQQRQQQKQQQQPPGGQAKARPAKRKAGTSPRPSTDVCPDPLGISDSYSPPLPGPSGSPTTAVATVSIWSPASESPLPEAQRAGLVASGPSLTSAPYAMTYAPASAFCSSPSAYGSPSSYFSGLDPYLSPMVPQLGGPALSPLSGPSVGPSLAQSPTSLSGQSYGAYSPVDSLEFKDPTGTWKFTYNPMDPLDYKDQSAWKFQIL
# Chain of ETV5 (P41161 whole entry): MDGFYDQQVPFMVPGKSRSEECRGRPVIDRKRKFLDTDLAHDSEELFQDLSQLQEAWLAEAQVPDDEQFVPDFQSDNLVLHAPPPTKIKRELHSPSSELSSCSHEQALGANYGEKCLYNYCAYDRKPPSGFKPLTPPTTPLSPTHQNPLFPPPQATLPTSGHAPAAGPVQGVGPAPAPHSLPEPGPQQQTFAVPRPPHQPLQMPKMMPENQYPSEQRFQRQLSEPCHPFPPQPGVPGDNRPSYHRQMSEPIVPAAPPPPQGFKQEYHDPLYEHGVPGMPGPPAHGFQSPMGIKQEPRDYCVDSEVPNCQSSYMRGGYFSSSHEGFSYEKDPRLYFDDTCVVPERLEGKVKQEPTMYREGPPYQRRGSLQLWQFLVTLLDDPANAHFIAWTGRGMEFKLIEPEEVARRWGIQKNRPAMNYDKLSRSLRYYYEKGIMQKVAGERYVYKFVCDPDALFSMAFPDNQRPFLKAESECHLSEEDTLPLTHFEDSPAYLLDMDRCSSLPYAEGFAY
# Chain of HSF1 (Q00613 whole entry): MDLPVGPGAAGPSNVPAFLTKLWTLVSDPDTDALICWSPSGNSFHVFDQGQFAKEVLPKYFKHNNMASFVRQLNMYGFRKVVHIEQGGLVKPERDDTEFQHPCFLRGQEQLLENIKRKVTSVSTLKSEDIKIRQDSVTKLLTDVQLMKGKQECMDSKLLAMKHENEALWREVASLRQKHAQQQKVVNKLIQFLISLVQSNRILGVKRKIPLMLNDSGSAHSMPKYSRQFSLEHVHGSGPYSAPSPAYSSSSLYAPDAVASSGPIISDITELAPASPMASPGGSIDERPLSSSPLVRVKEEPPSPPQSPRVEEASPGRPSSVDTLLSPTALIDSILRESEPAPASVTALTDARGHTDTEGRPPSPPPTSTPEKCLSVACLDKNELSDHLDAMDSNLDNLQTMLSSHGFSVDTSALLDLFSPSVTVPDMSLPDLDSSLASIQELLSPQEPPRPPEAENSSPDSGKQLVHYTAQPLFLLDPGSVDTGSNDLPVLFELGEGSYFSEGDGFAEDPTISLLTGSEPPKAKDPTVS
# Chain of ELF1 (P32519 whole entry): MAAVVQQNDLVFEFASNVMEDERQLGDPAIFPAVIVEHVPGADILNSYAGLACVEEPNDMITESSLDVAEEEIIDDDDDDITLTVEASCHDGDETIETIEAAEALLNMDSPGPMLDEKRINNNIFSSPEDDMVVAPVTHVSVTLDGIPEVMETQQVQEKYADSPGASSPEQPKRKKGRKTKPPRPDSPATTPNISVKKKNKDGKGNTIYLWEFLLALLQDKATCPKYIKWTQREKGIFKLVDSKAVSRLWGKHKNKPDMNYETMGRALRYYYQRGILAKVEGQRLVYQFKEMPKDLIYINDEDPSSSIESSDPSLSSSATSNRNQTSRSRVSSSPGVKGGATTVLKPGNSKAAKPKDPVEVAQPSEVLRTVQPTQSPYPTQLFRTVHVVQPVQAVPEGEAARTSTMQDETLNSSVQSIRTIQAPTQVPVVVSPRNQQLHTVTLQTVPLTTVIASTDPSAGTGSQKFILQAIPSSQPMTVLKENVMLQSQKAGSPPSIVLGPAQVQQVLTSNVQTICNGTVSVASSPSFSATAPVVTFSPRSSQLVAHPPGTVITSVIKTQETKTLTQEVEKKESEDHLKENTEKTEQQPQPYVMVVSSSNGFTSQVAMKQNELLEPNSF
# Chain of SPIB (Q01892 whole entry): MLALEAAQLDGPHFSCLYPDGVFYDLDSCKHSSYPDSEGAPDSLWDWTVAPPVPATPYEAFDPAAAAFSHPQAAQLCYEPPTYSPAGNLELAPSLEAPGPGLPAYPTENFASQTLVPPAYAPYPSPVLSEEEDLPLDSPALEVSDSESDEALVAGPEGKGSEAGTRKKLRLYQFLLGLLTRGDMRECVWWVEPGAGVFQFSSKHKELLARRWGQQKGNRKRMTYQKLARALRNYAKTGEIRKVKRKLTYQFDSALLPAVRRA
# Chain of ELF4 (Q99607 whole entry): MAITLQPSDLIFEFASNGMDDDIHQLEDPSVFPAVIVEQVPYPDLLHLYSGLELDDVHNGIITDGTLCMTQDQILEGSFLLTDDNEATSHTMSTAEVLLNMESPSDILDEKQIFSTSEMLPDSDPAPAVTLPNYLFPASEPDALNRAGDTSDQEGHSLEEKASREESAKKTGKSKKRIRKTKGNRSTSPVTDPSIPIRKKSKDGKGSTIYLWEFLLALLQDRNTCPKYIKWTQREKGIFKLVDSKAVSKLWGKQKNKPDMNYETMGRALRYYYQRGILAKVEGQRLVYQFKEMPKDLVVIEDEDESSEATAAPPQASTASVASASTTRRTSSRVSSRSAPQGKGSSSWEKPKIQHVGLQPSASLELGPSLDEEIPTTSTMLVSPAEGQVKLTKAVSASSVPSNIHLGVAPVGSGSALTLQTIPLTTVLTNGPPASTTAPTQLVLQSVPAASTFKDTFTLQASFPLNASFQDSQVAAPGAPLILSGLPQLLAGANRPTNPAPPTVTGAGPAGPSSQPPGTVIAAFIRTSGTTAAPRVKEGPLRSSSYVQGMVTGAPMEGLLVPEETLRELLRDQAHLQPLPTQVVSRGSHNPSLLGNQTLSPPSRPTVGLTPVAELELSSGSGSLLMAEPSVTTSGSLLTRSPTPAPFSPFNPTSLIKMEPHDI
sequence,measurement,setting,value
ATCTGA,binding signal,FLI1,"1.08 fold enrichment (6-mer frequency, TF over GST control)"
same,binding signal,ELK1,"1.08 fold enrichment (6-mer frequency, TF over GST control)"
same,binding signal,GABPA,"1.21 fold enrichment (6-mer frequency, TF over GST control)"
same,binding signal,ERG,"1.07 fold enrichment (6-mer frequency, TF over GST control)"
same,binding signal,ELF1,"1.16 fold enrichment (6-mer frequency, TF over GST control)"
same,binding signal,EHF,"1.17 fold enrichment (6-mer frequency, TF over GST control)"
same,binding signal,SPIB,"1.17 fold enrichment (6-mer frequency, TF over GST control)"
same,binding signal,ELK3,"1.2 fold enrichment (6-mer frequency, TF over GST control)"
same,binding signal,FEV,"1.1 fold enrichment (6-mer frequency, TF over GST control)"
same,binding signal,ETV5,"1.07 fold enrichment (6-mer frequency, TF over GST control)"
same,binding signal,HSF1,"1.16 fold enrichment (6-mer frequency, TF over GST control)"
same,binding signal,SPIC,"1.21 fold enrichment (6-mer frequency, TF over GST control)"
same,binding signal,ELF4,"1.09 fold enrichment (6-mer frequency, TF over GST control)"
same,binding signal,ELK4,"1.2 fold enrichment (6-mer frequency, TF over GST control)"
same,binding signal,ETV2,"1.01 fold enrichment (6-mer frequency, TF over GST control)"
same,binding signal,ELF3,"1.12 fold enrichment (6-mer frequency, TF over GST control)"
same,binding signal,CRX,"1.4 fold enrichment (6-mer frequency, TF over GST control)"
same,binding signal,ETV1,"1.24 fold enrichment (6-mer frequency, TF over GST control)"
